# Laboratory results reported in PubChem BioAssay (NCATS).
# Results filed as inconclusive are left out. Entries that show only a call come without a potency. Activity calls are given as the source filed them. The call rests on the fitted dose curve; in most records, active means well fitted inhibition curve with a large enough effect; inconclusive means small, poorly fitted or top-dose-only effect; inactive means no such curve, though single readings can be large or run the other way.
# Legend:
# [1] = tested on: Zika virus NS2B-NS3 protease (unlinked complex); experiment: Primary screen GU Rhodamine qHTS for Zika virus inhibitors: Unlinked NS2B-NS3 protease assay (AID 1347159); conditions: Recombinant ZIKV NS2B-NS3 protease, Rhodamine110 substrate fluorescence; series mostly up to 107 µM; further: nearly all actives have a fitted effect of over 60% in size
# In short: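 Noncovalent NS2B hydrophilic domain–NS3 protease domain complex (25 nM) preincubated 15 min at room temperature with compounds (up to 114 microM) in 10 mM Tris-HCl pH 8.0, 0.01% Tween 20; 1.5 microM Rhodamine110 substrate added, fluorescence change over 15 min fitted to Hill equation.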
# [2] = tested on: Zika virus NS2B-NS3 protease (linked construct); experiment: Primary screen NINDS Rhodamine qHTS for Zika virus inhibitors (AID 1347160); conditions: purified NS2B-NS3 protease, Rhodamine110 substrate fluorescence; series mostly up to 57.1 µM; further: nearly all actives have a fitted effect of over 55% in size
# In short: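 Purified linked NS2B-NS3 protease (NS2B hydrophilic domain joined to NS3 protease by flexible linker), 25 nM in 10 mM Tris-HCl pH 8.0, 0.01% Tween 20. Compounds titrated, 15 min preincubation at room temperature; 1.5 microM Rhodamine110 substrate, FITC fluorescence change over 15 min.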
Structure (SMILES),Potency [1],Potency [2]
Cc1cc(N(C)C)ccc1-c1nc2ccc(-c3nc4ccc(N5CCN(C)CC5)cc4[nH]3)cc2[nH]1,inactive,inactive
C/C=C/C=C/C(O)=C1\C(O)=C(C)C(=O)[C@@]2(C)OC(=O)[C@@](C)(NC(=O)/C=C/C(=O)O)[C@@H]12,inactive,inactive
O=C(CC1C(=O)Nc2ccccc21)OC[C@H]1O[C@@H](OCCc2ccc(O)cc2)[C@H](O)[C@@H](O)[C@@H]1O (stereo not given in full),inactive,inactive
C[C@@]12C[C@]3(O)O[C@H](O1)[C@]1(COC(=O)c4ccccc4)[C@H]3C[C@@]12O[C@@H]1O[C@H](CO)[C@@H](O)[C@H](O)[C@H]1O,inactive,inactive
CNC(=O)c1cc(Oc2ccc3nc(N[C@@H]4CCCC[C@H]4O)sc3c2)ccn1,inactive,inactive
